Bioassay records (PubChem BioAssay)
HP1b binding inh – blocks HP1-beta chromodomain binding to methylated histone tails. AlphaScreen HP1-beta / biotin-H3K9me3 peptide binding. Potency, µM (titrated, usually from 114 µM), hits mostly inhibitors. AID 540317. 390,000 tested, 0.56% active; also: nearly all actives have a fitted effect of over 70% in size
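AlphaScreen: HP1-beta (50 nM) preformed 30 min with biotin-H3(1-18)K9me3 peptide (50 nM) in PBS pH 7.4, 0.01% Tween-20. Compound added for 30 min at RT, then streptavidin donor/nickel chelate acceptor beads (10 ug/mL) for 30 min.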
JMJD2A Tudor inh – inhibitors of human JMJD2A Tudor domain. O75164. AlphaScreen JMJD2A-Tudor / H3K4me3 peptide binding. Potency, µM (doses to about 114 µM), hits mostly inhibitors. 390,000 tested, 4.4% active. AID 504339; also: nearly all actives have a fitted effect of over 50% in size
CtBP-E1A blk – CtBP/E1A binding inhibition | AlphaScreen GST-E1A/His-CtBP binding, 1536-well; active compounds read low | activity change, % (concentration not given with the values) | 340,000 tested, 0.49% active | AID 651724; in the data active = activity change below about -65%; inconclusive = mostly about -30% to -63%
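AlphaScreen with 125 nM GST-E1A and 125 nM His-CtBP (5X stocks) in Tris pH 8.0, 300 mM NaCl, BSA, Tween 20, TCEP. Compounds preincubated 2 h at 37 deg C, then glutathione donor/nickel acceptor beads added for 1 h at 37 deg C in dark.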
Six1-Eya2 inh – blocks human Six1 binding to Eya2; Q15475+O00167; AlphaScreen GST-Six1/His-Eya2 binding, biochemical; active compounds read low; activity change, % (concentration not given with the values); 360,000 tested, 0.56% active; AID 651725; in the data active = activity change below about -65%; inconclusive = mostly about -30% to -63%
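GST-Six1 + His-Eya2 (5X stock: 250/500 nM); Tris pH 8.0, 300 mM NaCl, 0.05% BSA, 0.02% Tween 20; GSH donor/Ni acceptor beads; 1 h 37 °C dark; AlphaScreen readout.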
BAZ2B block – BAZ2B (human) inhibition. AlphaScreen BAZ2B-H3K14Ac peptide displacement. Potency, µM (titrated, usually from 114 µM), hits mostly inhibitors. 360,000 tested, 4.4% active. AID 504333; also: nearly all actives have a fitted effect of over 60% in size
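In this displacement format the biotinylated H3(5-23) peptide acetylated at Lys14 serves as ligand at 50 nM, with BAZ2B at 50 nM in PBS pH 7.4 containing 0.01% Tween-20. Donor and acceptor beads are 10 ug/mL final.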
G9a block – blocks human histone lysine methyltransferase G9a; G9a H3K9 monomethylation, AlphaScreen, 2 h; Potency, µM (top dose mostly 102 µM), most hits filed as inhibitors; 350,000 tested, 8.8% active; also: nearly all actives have a fitted effect of over 75% in size
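G9a (20 nM) preincubated 15 min RT with compounds, then 500 nM biotinylated H3K9 peptide and 20 uM SAM added; 2 h RT reaction. Monomethyl-H3K9 product detected by AlphaScreen with anti-H3K9me1 antibody, streptavidin donor and anti-rabbit IgG acceptor beads.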
Hits are given with their value; [ ] = dose if it differs, or a comment. In the library only some 10% were active in any assay of this set; here they are far more common. Unless noted, calls follow the shape of the dose curve; as a rule, active = well fitted inhibition curve with a large enough effect; inconclusive = small, poorly fitted or top-dose-only effect; inactive = no such curve, though single readings can be large or run the other way.

For COc1ccc(/C=N/n2cnn(Cc3ccccc3Cl)c2=S)cc1OC the results were HP1b binding inh inconclusive, JMJD2A Tudor inh inactive, CtBP-E1A blk inactive, Six1-Eya2 inh inactive, BAZ2B block inactive and G9a block 40µM.
COC(=O)/C(=C/c1ccco1)NC(=O)c1ccc(Br)o1 was read as HP1b binding inh inactive, JMJD2A Tudor inh inactive, CtBP-E1A blk inactive, Six1-Eya2 inh inactive, BAZ2B block inactive and G9a block 45µM.
`O=C(OCC(=O)N1N=C(c2ccc(Cl)cc2)CC1c1ccco1)c1ccccc1O` (stereo not drawn) gave HP1b binding inh inactive, JMJD2A Tudor inh inactive, CtBP-E1A blk inactive, Six1-Eya2 inh inactive, BAZ2B block inactive and G9a block 17.8µM.
Cc1cc(CNC(=O)[C@H](C)[C@@H]2C[C@@]2(C)[C@@H](NC(=O)OCc2ccccc2)c2ccccc2)nn1C was read as HP1b binding inh inactive, JMJD2A Tudor inh inactive, CtBP-E1A blk inactive, Six1-Eya2 inh inactive, BAZ2B block inactive and G9a block 56µM.
For COc1ccc(N2CCN(C(=O)c3ccccc3N(C)S(=O)(=O)c3ccccc3)CC2)cc1 the results were HP1b binding inh inactive, JMJD2A Tudor inh inactive, CtBP-E1A blk inactive, Six1-Eya2 inh inactive, BAZ2B block inconclusive and G9a block 45µM.
COc1ccccc1NC(=O)c1ccc(Br)o1 was read as HP1b binding inh inactive, JMJD2A Tudor inh inactive, CtBP-E1A blk inactive, Six1-Eya2 inh inactive, BAZ2B block inactive and G9a block inactive[12.7 µM].
`O=C(CSc1oc(-c2ccco2)nc1S(=O)(=O)c1ccc(Cl)cc1)NCC1CCCO1` (stereo not drawn) gave HP1b binding inh inactive, JMJD2A Tudor inh inconclusive, CtBP-E1A blk inactive, Six1-Eya2 inh inactive, BAZ2B block inactive and G9a block 45µM.
For CCN1CCC(=NNC(=O)c2ccco2)CC1 the results were HP1b binding inh inactive, JMJD2A Tudor inh inactive[11.4 µM], CtBP-E1A blk inactive, Six1-Eya2 inh inactive, BAZ2B block inactive and G9a block 44.7µM.
For Cc1cc(C)cc(NC(=O)c2cnn(-c3ccccc3)c2C2CCNCC2)c1 the results were HP1b binding inh inactive, JMJD2A Tudor inh inactive, Six1-Eya2 inh inactive, BAZ2B block inactive and G9a block 39.8µM.
For Cc1ccc2onc(CC(=O)Nc3cc(F)ccc3F)c2c1 the results were HP1b binding inh inactive, JMJD2A Tudor inh inactive, BAZ2B block inactive and G9a block inconclusive.
CCN(CC)S(=O)(=O)c1cccc(-c2csc(C)n2)c1 was read as HP1b binding inh inactive, JMJD2A Tudor inh inactive, CtBP-E1A blk inactive, Six1-Eya2 inh inactive, BAZ2B block inactive and G9a block inactive.
O=C(NCCCn1ccnc1)C(=O)NCC1OCCN1S(=O)(=O)c1ccc2c(c1)OCCO2 (stereo not drawn) was read as HP1b binding inh inactive, JMJD2A Tudor inh inconclusive, CtBP-E1A blk inactive, Six1-Eya2 inh inactive and BAZ2B block 40µM.
O=C(Cc1ccccc1)NC(NNc1ccccc1)(C(F)(F)F)C(F)(F)F was read as HP1b binding inh inconclusive, JMJD2A Tudor inh inconclusive, CtBP-E1A blk inactive, Six1-Eya2 inh inactive, BAZ2B block inactive and G9a block 10µM.
`Cc1cc(C(=O)N/N=C/c2cccc([N+](=O)[O-])c2)c2ccccc2n1` gave HP1b binding inh inactive, JMJD2A Tudor inh inactive, CtBP-E1A blk inactive, Six1-Eya2 inh inactive, BAZ2B block inactive and G9a block inactive.
Screening COc1ccc(CC(=O)Nc2c(C(=O)N3CCN(c4ncccn4)CC3)oc3ccccc23)cc1OC returned HP1b binding inh inactive, JMJD2A Tudor inh inactive, CtBP-E1A blk inactive, Six1-Eya2 inh inactive, BAZ2B block inactive and G9a block inactive.
For Fc1ccc(N/N=C/c2cccnc2)c(F)c1 the results were HP1b binding inh inactive, JMJD2A Tudor inh inactive, CtBP-E1A blk inactive, Six1-Eya2 inh inactive, BAZ2B block inactive and G9a block 32µM.
COc1ccc2c(c1)cc(CNc1ccc(OC)c(OC)c1)c(=O)n2CC(=O)Nc1ccc(F)cc1 was read as HP1b binding inh inactive, JMJD2A Tudor inh inactive, BAZ2B block inconclusive and G9a block 2.8µM.
For O=S1(=O)N=C(Oc2ccc(Br)cc2)c2ccccc21 the results were JMJD2A Tudor inh inactive.
Screening O=C(c1ccc(F)cc1)N1CCN(Cc2ccccc2)CC1 returned HP1b binding inh inactive, JMJD2A Tudor inh inactive, CtBP-E1A blk inactive, Six1-Eya2 inh inactive, BAZ2B block inactive and G9a block inactive.
Screening O=C(O)c1ccc2c(c1)C(=O)N([C@H](Cc1ccccc1)C(=O)O)C2=O returned JMJD2A Tudor inh inactive, BAZ2B block 79µM and G9a block inactive[12.7 µM].
Screening CCCCCn1c(=N)n(CC(O)COc2cccc(C)c2)c2ccccc21 (stereo not drawn) returned HP1b binding inh inactive, JMJD2A Tudor inh inactive, BAZ2B block inactive and G9a block inactive.
`COc1ccccc1CNCC(c1ccccc1)c1ccccc1` gave BAZ2B block 50µM and G9a block 40µM.
Screening COc1ccc(N(C(=O)c2ccncc2)S(=O)(=O)c2cccc([N+](=O)[O-])c2)cc1 returned HP1b binding inh inactive, JMJD2A Tudor inh inconclusive, CtBP-E1A blk inactive, Six1-Eya2 inh inactive, BAZ2B block inactive and G9a block 79µM.
Screening NS(=O)(=O)c1ccc(S(=O)(=O)N2CCN(c3nc(-c4ccccc4)nc4ccccc34)CC2)cc1 returned HP1b binding inh inactive and JMJD2A Tudor inh inactive.
`O=C(O)[C@H]1CCCN1S(=O)(=O)c1cccc2cccnc12` gave HP1b binding inh inactive, JMJD2A Tudor inh inactive, CtBP-E1A blk inactive, Six1-Eya2 inh inactive, BAZ2B block inactive and G9a block inactive[12.7 µM].
Screening Cc1ccc(-c2nnc(SCc3nc4ccccc4[nH]3)n2Cc2ccco2)cc1 returned HP1b binding inh inactive, JMJD2A Tudor inh 79.4µM, CtBP-E1A blk inactive, Six1-Eya2 inh inactive and BAZ2B block inconclusive.
CN1CCN(c2ccc(NC(=O)Cc3ccccc3)cc2)CC1 was read as HP1b binding inh inactive, JMJD2A Tudor inh inactive, CtBP-E1A blk inactive, Six1-Eya2 inh inactive, BAZ2B block inactive and G9a block inactive[12.7 µM].
For Cn1c(=O)[nH]c(=O)c2c1nc(NCCN)n2CCOc1ccccc1 the results were HP1b binding inh inactive, JMJD2A Tudor inh inactive, CtBP-E1A blk inactive, Six1-Eya2 inh inactive, BAZ2B block inactive and G9a block inactive[0.501 µM].
`CCOC(=O)c1ccc(NC(=O)CCC(=O)N2Cc3ccccc3Oc3ncccc32)cc1` gave HP1b binding inh inactive, JMJD2A Tudor inh inactive, BAZ2B block inactive and G9a block inactive.
`CCCCc1cc2c(cc1NC(=O)CN1CCCCC1)OCCO2` gave HP1b binding inh inactive, JMJD2A Tudor inh inactive, CtBP-E1A blk inactive, Six1-Eya2 inh inactive, BAZ2B block inactive and G9a block inconclusive.
